Results published in PubChem BioAssay (NCATS).
Results filed as inconclusive are left out. The source made the active and inactive calls. Unless noted, the call rests on the fitted dose curve; in most records, active means well fitted curve in the direction sought with a large enough effect; inconclusive means small, poorly fitted or top-dose-only effect, or another doubt; inactive means no such curve, though single readings can be large; an effect the other way counts as inactive or inconclusive.

Columns and labels:
[1] = qHTS assay to identify small molecule inhibitors of chordoma cells - UCH-2 (AID 1259356); further: series mostly up to about 46 µM
[2] = NS1 protein of Zika virus - qHTS assay to identify small molecule inhibitors in human HEK 293 cells (AID 1347053); further: nearly all actives have a fitted effect of over 55% in size; further: potency means the concentration at half of the fitted maximal effect
Summary of the method: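 TR-FRET signal from two anti-ZIKV NS1 antibodies quantified NS1 in HEK 293 cells 24 h after MR766 infection at MOI = 0.5; compounds were added 1 h before virus. Uninfected cells and infected cells defined the NS1 normalization range.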

[3] = qHTS of pediatric cancer cell lines to identify multiple opportunities for drug repurposing: Primary screen for TC32 cells (AID 1347089); further: nearly all actives have a fitted effect of over 60% in size; further: potency means the concentration at half of the fitted maximal effect
Summary of the method: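 Luminescent ATP read-out (CellTiter-Glo) of metabolically active TC32 cells after 48 h exposure. Concentration-response curves came from 11-point (MIPE, 0.78 nM–46 µM) or 8-point (NPC, 0.59 nM–46 µM) primary titrations; follow-up used 11 points.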

[4] = qHTS of pediatric cancer cell lines to identify multiple opportunities for drug repurposing: Primary screen for DAOY cells (AID 1347090); further: nearly all actives have a fitted effect of over 55% in size; further: potency means the concentration at half of the fitted maximal effect
Summary of the method: (§1)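 Eight- or eleven-point concentration series, 48 h treatment at 37 degrees C in growth media; readout CellTiter-Glo luminescence. Potency and efficacy were taken from the concentration-response curves.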

[5] = qHTS of pediatric cancer cell lines to identify multiple opportunities for drug repurposing: Primary screen for SJ-GBM2 cells (AID 1347091); further: potency means the concentration at half of the fitted maximal effect
Summary of the method: as §1

[6] = P-glycoprotein substrates identified in KB-8-5-11 adenocarcinoma cell line, qHTS therapeutic library screen (AID 1346987); further: nearly all actives have a fitted effect of over 65% in size; further: potency means the concentration at half of the fitted maximal effect
Summary of the method: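 Human cervical adenocarcinoma KB-8-5-11 cells, selected in colchicine to over-express P-gp and assayed without it, were exposed for 72 h to titrated compounds. An ATP-based luminescent viability signal gave AC50.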

[7] = qHTS of pediatric cancer cell lines to identify multiple opportunities for drug repurposing: Primary screen for A673 cells (AID 1347092); further: nearly all actives have a fitted effect of over 45% in size; further: potency means the concentration at half of the fitted maximal effect
Summary of the method: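 Cell viability of A673 measured by CellTiter-Glo ATP luminescence after 48 hours compound exposure. Dilution series spanned 0.78 nM to 46 µM (MIPE, 11-point) or 0.59 nM to 46 µM (NPC, 8-point); bortezomib 2.3 uM positive control.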

[8] = Identifying Small Molecule Inhibitors of Pancreatic Cancer Stem Cells (A2780, Spheroid) (AID 1259357); settings: Potency: A2780 spheroid viability;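 further: compound exposure lasted 48 h before the ATP luminescence read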; further: potency means the concentration at half of the fitted maximal effect
Summary of the method: (§2)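 Luminescent ATP readout (CellTiter-Glo) quantifies surviving cells after a 48 h drug incubation. Normalization uses DMSO wells as no inhibition and media-only wells as full inhibition; bortezomib served as positive control.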

[9] = Identifying Small Molecule Inhibitors of Pancreatic Cancer Stem Cells (SN12C, Adherent) (AID 1259358);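 further: cell survival measured after 48 h of compound exposure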; further: potency means the concentration at half of the fitted maximal effect
Summary of the method: as §2

[10] = Identifying Small Molecule Inhibitors of Pancreatic Cancer Stem Cells (A278, Adherent) (AID 1259361); further: nearly all actives have a fitted effect of over 35% in size
Summary of the method: as §2

[11] = molecular target: T1, Tyrosine-protein phosphatase non-receptor type substrate 1 (Homo sapiens) + Leukocyte surface antigen CD47 (Homo sapiens) (UniProt P78324+Q08722); assay: CD47-SIRPalpha protein protein interaction - LANCE assay qHTS validation (AID 1347057; active means well fitted curve in the direction sought with a large enough effect in the signal ratio, with a control signal flat, not every such curve was filed as active; the % refers to the signal ratio; further: series mostly up to about 38 µM)
Summary of the method: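 Inhibition of soluble CD47/SIRPalpha ectodomain association by titrated compounds, measured as 665/615 nm time-resolved FRET ratio after sequential 30 min room-temperature incubations.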

[12] = molecular target: T1, Tyrosine-protein phosphatase non-receptor type substrate 1 (Homo sapiens) + Leukocyte surface antigen CD47 (Homo sapiens); assay: CD47-SIRPalpha protein protein interaction - Alpha assay qHTS validation (AID 1347059);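 further: bead proximity luminescence from CD47 binding SIRPalpha after compound preincubation with SIRPalpha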
Summary of the method: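 In PBS (pH 7.4) with 0.05% IGEPAL CA-630, compound is preincubated with biotin-Avi-SIRPalpha ectodomain before His-CD47 ectodomain and affinity beads are added. Light-protected room-temperature incubations; AlphaScreen readout.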

[13] = Identifying Small Molecule Inhibitors of Pancreatic Cancer Stem Cells (Panc1, Spheroid) (AID 1259359); settings: Panc1 spheroid cancer stem cell viability;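 further: potency means the concentration at half of the fitted maximal effect; compound exposure lasted 48 h before reading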
Summary of the method: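 Cytotoxicity read by CellTiter-Glo luminescence after 48 h compound exposure at 37C; percent activity scaled between DMSO-treated cells and cell-free wells. Spheroid formats used cells pre-formed 14 days in stem cell media on hydrogel.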

[14] = Identifying Small Molecule Inhibitors of Pancreatic Cancer Stem Cells (SN12C, Spheroid) (AID 1259360); settings: Potency: SN12C spheroid viability; further: potency means the concentration at half of the fitted maximal effect
Summary of the method: as §2

[15] = Identifying Small Molecule Inhibitors of Pancreatic Cancer Stem Cells (Panc1, Adherent) (AID 1259362); settings: Potency: viability; further: potency means the concentration at half of the fitted maximal effect
Summary of the method: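 Viability is scored by CellTiter-Glo luminescence 48 h after dosing, expressed as percent activity against vehicle and no-cell references. Spheroid formats rely on cells cultured 14 days in stem cell media beforehand.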

[16] = P-glycoprotein substrates identified in KB-3-1 adenocarcinoma cell line, qHTS therapeutic library screen (AID 1346986); further: nearly all actives have a fitted effect of over 60% in size
Summary of the method: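 Using luminescence to quantify ATP, parental and P-gp-overexpressing KB cells were compared after 72 h compound titration. KB-8-5-11 was also run with the P-gp inhibitor tariquidar.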

[17] = Natriuretic polypeptide receptor (hNpr1) antagonism - Pilot counterscreen GloSensor control cell line (AID 1347045; calls by dose curve; further: potency means the concentration at half of the fitted maximal effect)
Summary of the method: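 The SNP-driven cGMP luminescence signal (50 uM, 20 min, room temperature) was measured in GloSensor HEK293 control cells. Compounds were tested as a LOPAC titration series and preincubated for 30-50 min.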

[18] = molecular target: Atrial natriuretic peptide receptor 1 (Homo sapiens) (UniProt P16066); assay: Natriuretic polypeptide receptor (hNpr1) antagonism - Pilot screen (AID 1347049; calls by dose curve;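 further: HEK293 cells with hNpr1 and GloSensor cGMP luciferase stimulated by 0.1 nM hNppA; agonist-evoked cGMP luminescence read 20 min after hNppA addition; series mostly up to about 58 µM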)
Summary of the method: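 Cells expressing receptor plus cGMP biosensor are seeded and incubated overnight at 37C, then loaded with GloSensor reagent (2% final) at room temperature for 2 h. Library compounds go on for 30 min. A pre-read precedes agonist (hNppA, 0.1 nM final) and a 20-min readout.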

[19] = molecular target: Atrial natriuretic peptide receptor 2 (Homo sapiens) (UniProt P20594); assay: Natriuretic polypeptide receptor (hNpr2) antagonism - Pilot subtype selectivity assay (AID 1347050; calls by dose curve)
Summary of the method: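 Read-out: GloSensor luminescence (CCD imager), baseline vs post-stimulation. HEK293 cells expressing hNpr2; compounds pre-incubated 30-50 min at ambient temperature; hNppC 1 nM final, 20 min.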

[20] = molecular target: Parathyroid hormone/parathyroid hormone-related peptide receptor (Homo sapiens) (UniProt Q03431); assay: qHTS for PTHR1 Agonists: Optimization Screen against the NCGC LOPAC library (AID 1347079);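 further: GloSensor cAMP luminescence in HEK-293 GP2 cells expressing human PTHR1 with IBMX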
Summary of the method: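 Signal increase flags agonism. GP2 cells, derived from HEK-293, express human PTHR1 and a GloSensor cAMP construct.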

Chain of Atrial natriuretic peptide receptor 1 (Homo sapiens) (P16066 whole entry, looked up): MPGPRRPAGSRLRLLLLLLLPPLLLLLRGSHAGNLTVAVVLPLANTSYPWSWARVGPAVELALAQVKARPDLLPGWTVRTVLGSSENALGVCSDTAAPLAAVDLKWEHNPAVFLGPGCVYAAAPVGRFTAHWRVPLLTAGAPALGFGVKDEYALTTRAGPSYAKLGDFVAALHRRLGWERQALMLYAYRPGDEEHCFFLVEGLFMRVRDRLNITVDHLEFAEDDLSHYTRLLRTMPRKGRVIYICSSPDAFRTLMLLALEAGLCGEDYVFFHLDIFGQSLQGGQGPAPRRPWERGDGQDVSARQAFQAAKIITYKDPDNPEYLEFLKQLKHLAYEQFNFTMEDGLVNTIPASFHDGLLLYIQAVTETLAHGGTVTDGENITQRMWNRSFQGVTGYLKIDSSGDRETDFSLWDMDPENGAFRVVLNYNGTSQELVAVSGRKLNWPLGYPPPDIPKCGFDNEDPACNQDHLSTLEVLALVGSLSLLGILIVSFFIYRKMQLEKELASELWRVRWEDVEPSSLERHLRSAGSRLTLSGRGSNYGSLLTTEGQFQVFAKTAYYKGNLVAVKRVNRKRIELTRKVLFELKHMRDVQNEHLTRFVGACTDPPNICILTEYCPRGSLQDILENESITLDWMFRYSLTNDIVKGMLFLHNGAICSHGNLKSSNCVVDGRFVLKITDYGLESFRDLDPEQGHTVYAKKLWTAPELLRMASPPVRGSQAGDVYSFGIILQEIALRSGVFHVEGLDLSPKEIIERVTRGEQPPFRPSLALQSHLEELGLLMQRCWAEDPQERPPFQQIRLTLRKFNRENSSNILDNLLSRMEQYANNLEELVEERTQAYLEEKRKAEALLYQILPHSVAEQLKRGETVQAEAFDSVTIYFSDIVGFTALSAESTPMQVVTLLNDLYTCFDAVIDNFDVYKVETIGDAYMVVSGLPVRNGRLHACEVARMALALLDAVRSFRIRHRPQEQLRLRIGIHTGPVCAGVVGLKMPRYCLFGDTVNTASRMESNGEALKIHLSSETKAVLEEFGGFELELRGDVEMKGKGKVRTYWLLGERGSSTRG
Chain of Atrial natriuretic peptide receptor 2 (Homo sapiens) (P20594 whole entry, looked up): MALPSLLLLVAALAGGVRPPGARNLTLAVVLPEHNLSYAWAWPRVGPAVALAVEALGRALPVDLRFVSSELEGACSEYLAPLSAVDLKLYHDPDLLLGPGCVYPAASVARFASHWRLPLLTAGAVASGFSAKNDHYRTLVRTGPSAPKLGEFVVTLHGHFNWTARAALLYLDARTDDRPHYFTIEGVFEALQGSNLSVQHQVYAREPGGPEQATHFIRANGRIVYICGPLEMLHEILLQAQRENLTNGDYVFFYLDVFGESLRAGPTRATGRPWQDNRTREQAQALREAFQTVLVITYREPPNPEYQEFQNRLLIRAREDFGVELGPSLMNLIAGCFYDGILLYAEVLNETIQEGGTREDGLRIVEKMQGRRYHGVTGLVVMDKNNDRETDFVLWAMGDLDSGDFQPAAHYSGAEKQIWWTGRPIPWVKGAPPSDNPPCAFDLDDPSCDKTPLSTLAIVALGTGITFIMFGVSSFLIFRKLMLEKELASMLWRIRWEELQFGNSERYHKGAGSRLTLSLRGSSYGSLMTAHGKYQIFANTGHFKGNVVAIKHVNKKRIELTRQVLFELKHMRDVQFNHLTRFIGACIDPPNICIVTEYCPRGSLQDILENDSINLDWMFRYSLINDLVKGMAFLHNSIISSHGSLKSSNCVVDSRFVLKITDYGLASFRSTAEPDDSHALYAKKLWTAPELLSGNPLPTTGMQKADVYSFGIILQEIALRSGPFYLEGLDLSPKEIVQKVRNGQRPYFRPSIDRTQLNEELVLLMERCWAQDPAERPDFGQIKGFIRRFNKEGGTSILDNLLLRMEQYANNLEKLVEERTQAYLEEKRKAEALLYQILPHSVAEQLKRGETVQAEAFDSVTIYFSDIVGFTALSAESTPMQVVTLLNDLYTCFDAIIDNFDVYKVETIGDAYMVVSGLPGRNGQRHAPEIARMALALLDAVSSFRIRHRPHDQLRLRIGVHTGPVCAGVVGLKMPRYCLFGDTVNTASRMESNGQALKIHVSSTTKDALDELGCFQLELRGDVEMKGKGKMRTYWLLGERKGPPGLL
Chain of Parathyroid hormone/parathyroid hormone-related peptide receptor (Homo sapiens) (Q03431 whole entry, looked up): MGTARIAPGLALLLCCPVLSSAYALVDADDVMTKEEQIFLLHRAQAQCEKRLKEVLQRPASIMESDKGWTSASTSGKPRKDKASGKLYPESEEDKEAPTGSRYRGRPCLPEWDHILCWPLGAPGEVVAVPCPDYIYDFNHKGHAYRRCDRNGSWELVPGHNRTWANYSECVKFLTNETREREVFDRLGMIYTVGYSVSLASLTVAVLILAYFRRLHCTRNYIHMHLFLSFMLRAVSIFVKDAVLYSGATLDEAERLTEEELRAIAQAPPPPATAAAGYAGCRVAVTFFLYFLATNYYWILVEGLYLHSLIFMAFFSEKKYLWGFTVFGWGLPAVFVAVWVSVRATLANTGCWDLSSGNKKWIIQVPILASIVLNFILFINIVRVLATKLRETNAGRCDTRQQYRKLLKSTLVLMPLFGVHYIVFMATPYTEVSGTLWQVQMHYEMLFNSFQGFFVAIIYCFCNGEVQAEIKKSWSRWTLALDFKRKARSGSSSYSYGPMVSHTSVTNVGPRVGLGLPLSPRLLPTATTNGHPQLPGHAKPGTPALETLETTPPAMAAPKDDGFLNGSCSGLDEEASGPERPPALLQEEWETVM
T1 sequence (P78324 whole entry, looked up, the tested form may be a part): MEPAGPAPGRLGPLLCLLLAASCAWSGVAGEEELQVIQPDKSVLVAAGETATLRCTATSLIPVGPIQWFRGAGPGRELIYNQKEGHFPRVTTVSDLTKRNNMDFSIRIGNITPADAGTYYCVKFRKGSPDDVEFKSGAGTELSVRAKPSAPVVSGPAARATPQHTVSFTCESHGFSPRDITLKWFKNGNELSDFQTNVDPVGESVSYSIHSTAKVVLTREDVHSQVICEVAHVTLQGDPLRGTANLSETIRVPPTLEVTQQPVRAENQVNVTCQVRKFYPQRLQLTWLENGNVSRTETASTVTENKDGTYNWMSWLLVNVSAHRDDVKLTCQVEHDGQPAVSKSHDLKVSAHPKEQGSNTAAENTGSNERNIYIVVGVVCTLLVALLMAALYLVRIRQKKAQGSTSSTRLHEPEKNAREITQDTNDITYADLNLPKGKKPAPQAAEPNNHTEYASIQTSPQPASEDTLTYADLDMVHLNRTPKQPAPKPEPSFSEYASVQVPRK
T1 sequence (Q08722 whole entry, looked up, the tested form may be a part): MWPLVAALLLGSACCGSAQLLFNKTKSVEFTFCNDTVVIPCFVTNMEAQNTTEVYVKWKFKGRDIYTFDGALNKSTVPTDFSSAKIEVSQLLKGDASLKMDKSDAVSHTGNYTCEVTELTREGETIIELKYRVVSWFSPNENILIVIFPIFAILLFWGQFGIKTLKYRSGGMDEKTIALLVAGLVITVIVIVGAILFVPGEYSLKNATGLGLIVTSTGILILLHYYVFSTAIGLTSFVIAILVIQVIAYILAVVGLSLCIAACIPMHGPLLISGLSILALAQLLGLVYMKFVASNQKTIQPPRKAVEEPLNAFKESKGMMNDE

CN1CCC(=C2c3ccccc3CCc3sccc32)CC1
inactive: Potency [1] | Potency [2] | Potency [3] | Potency [4] | Potency [5]

N=C(N)c1ccc2cc(OC(=O)c3ccc(N=C(N)N)cc3)ccc2c1
inactive: Potency [1] | Potency [6] | Potency [2] | Potency [3] | Potency [4] | Potency [5] | Potency [7]

Cc1cccc(-c2[nH]ncc2-c2ccc3ncccc3n2)n1
inactive: Potency [8] | Potency [9] | IC50 (viability decrease) [10] | Potency [6] | Potency [2] | outcome [11] | Potency [12] | Potency [3] | Potency [4] | Potency [5] | Potency [7]

CC(C)C[C@H](NC(=O)[C@H](Cc1ccccc1)NC(=O)c1cnccn1)B(O)O
active: Potency [9] 0.0166 µM | Potency [13] 0.0017 µM | Potency [14] 0.0105 µM | IC50 (viability decrease) [10] 0.0037 µM | Potency [15] 0.0148 µM | Potency [2] 0.0332 µM | Potency [3] 0.0836 µM | Potency [4] 0.0296 µM | Potency [5] 0.0266 µM | Potency [7] 0.0531 µM

CCN(CC)CCOc1ccc(Nc2ncc3cc(-c4c(Cl)cccc4Cl)c(=O)n(C)c3n2)cc1
active: Potency [8] 13.2 µM | Potency [9] 0.662 µM | Potency [13] 1.05 µM | Potency [14] 16.6 µM | IC50 (viability decrease) [10] 1.48 µM | Potency [15] 0.296 µM | Potency [6] 0.166 µM | Potency [2] 0.166 µM | Potency [3] 6.58 µM | Potency [4] 0.187 µM | Potency [5] 0.418 µM | Potency [7] 0.118 µM
inactive: outcome [11] | Potency [12]

CCOC(=O)C1=C(O)C(=O)N(Cc2ccccc2)C1
inactive: Potency [8] | Potency [9] | Potency [14] | Potency [6] | Potency [2] | outcome [11] | Potency [12] | Potency [3] | Potency [4] | Potency [5]

O=C1c2c(O)cc(O)cc2OC(c2ccc(O)c(O)c2)C1O (stereo not drawn)
inactive: Potency [16] | Potency [6] | Potency [17] | Potency [18] | Potency [19] | Potency [2] | outcome [11] | Potency [12] | outcome [20] | Potency [3] | Potency [4] | Potency [5] | Potency [7]

O=C1CCc2ccc(OCCCCN3CCN(c4cccc(Cl)c4Cl)CC3)cc2N1
active: Potency [5] 18.8 µM
inactive: Potency [1] | Potency [6] | Potency [3] | Potency [4] | Potency [7]

NNc1nncc2ccccc12
inactive: Potency [1] | Potency [18] | Potency [19] | Potency [2] | outcome [20] | Potency [3] | Potency [4] | Potency [5] | Potency [7]

O=C1NC(=O)C(c2ccccc2[N+](=O)[O-])=C1Nc1ccc(O)c(Cl)c1
active: Potency [7] 5.9 µM
inactive: Potency [16] | Potency [6] | Potency [17] | Potency [18] | Potency [19] | Potency [2] | outcome [11] | Potency [12] | outcome [20] | Potency [3] | Potency [4]

O=P(O)(O)C(O)(Cn1ccnc1)P(=O)(O)O
inactive: Potency [1] | Potency [6] | Potency [3] | Potency [4] | Potency [5] | Potency [7]

CC1(C)CCC(C)(C)c2cc(NC(=O)c3ccc(C(=O)O)cc3)ccc21
inactive: Potency [1] | Potency [6] | Potency [2] | Potency [3] | Potency [5]

COC(=O)C1=C(C)NC(C)=C(C(=O)OC(C)C)C1c1cccc2nonc12 (stereo not drawn)
inactive: Potency [1] | Potency [6] | Potency [2] | Potency [3] | Potency [5]

CC(C)c1ccc2c(c1)c(SC(C)(C)C)c(CC(C)(C)C(=O)O)n2Cc1ccc(Cl)cc1
inactive: Potency [9] | Potency [15] | Potency [6] | Potency [18] | Potency [19] | Potency [2] | outcome [11] | Potency [12] | outcome [20] | Potency [3]
active: Potency [8] 18.7 µM | Potency [13] 18.7 µM | Potency [17] 13.1 µM | Potency [4] 23.5 µM | Potency [5] 20.9 µM
